Results published in PubChem BioAssay AID1159580 (chemical genetic matrix, 2015).
In all, about 5,500 compounds went through this assay and about 2,000 (36%) were called active. Another 18% or so got no clear call; they are omitted. This is one part of the list. Unmarked numbers belong to inactive results. Cut-off read from the data, not from the text of the source: active = normalized growth mostly below about 0.91 (no sharp cut-off); inconclusive = no clear call, values can overlap the other calls; inactive = mostly above about 0.92.

Assay: chemical genetic growth profiling, strain panel (AID 1159580);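 note: tested at 20 µM; growth read once vehicle control cultures reached saturation at 30 °C; 1 = growth at the plate median or of vehicle wells; lower values mean less growth of the strain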
Details: S. cerevisiae deletion strains, growth OD

Compound: O=C1OC(c2ccccc2)=C/C1=C/c1ccccc1
- normalized growth (locus YAR019C, strain CDC15, hits give low values): 0.952
- normalized growth (locus YBL105C, strain PKC1, hits give low values): 0.953
- normalized growth (locus YBR135W, strain CKS1, hits give low values): 0.942
- normalized growth (locus YBR136W, strain MEC1, hits give low values): 0.953
- normalized growth (locus YBR160W, strain CDC28, hits give low values): 0.943
- normalized growth (locus YDL017W, strain CDC7, hits give low values): 0.95
- normalized growth (locus YDL028C, strain MPS1, hits give low values): 0.923
- normalized growth (locus YDL101C, strain DUN1, hits give low values): 0.966
- normalized growth (locus YDL108W, strain KIN28, hits give low values): 0.925
- normalized growth (locus YDL132W, strain cdc53, hits give low values): 0.96
- normalized growth (locus YDL214C, strain PRR2, hits give low values): 0.604 (active)
- normalized growth (locus YDR052C, strain DBF4, hits give low values): 0.969
- normalized growth (locus YDR054C, strain cdc34, hits give low values): 0.962
- normalized growth (locus YDR226W, strain ADK1, hits give low values): 0.944
- normalized growth (locus YDR477W, strain SNF1, hits give low values): 0.635 (active)
- normalized growth (locus YER123W, strain YCK3, hits give low values): 0.869
- normalized growth (locus YER133W, strain GLC7, hits give low values): 0.725
- normalized growth (locus YFL009W, strain cdc4, hits give low values): 0.961
- normalized growth (locus YFL029C, strain CAK1, hits give low values): 0.925
- normalized growth (locus YFR003C, strain YPI1, hits give low values): 0.956
- normalized growth (locus YFR019W, strain FAB1, hits give low values): 0.946
- normalized growth (locus YFR028C, strain CDC14, hits give low values): 0.948
- normalized growth (locus YGR040W, strain KSS1, hits give low values): 0.674 (active)
- normalized growth (locus YGR052W, strain FMP48, hits give low values): 0.353 (active)
- normalized growth (locus YGR092W, strain DBF2, hits give low values): 0.855
- normalized growth (locus YHR030C, strain SLT2, hits give low values): 0.506 (active)
- normalized growth (locus YHR079C, strain IRE1, hits give low values): 0.934
- normalized growth (locus YHR082C, strain KSP1, hits give low values): 0.522 (active)
- normalized growth (locus YHR205W, strain SCH9, hits give low values): 0.514 (active)
- normalized growth (locus YIL147C, strain SLN1, hits give low values): 0.955
- normalized growth (locus YJL095W, strain BCK1, hits give low values): 0.669
- normalized growth (locus YJL128C, strain PBS2, hits give low values): 1
- normalized growth (locus YJL157C, strain FAR1, hits give low values): 0.761
- normalized growth (locus YJR016C, strain ILV3, hits give low values): 0.954
- normalized growth (locus YJR066W, strain TOR1 (second series), hits give low values): 0.861
- normalized growth (locus YJR066W, strain TOR1, hits give low values): 0.461 (active)
- normalized growth (locus YKL048C, strain ELM1, hits give low values): 0.889
- normalized growth (locus YKL101W, strain HSL1, hits give low values): 0.797
- normalized growth (locus YKL193C, strain SDS22, hits give low values): 0.948
- normalized growth (locus YKL203C, strain TOR2, hits give low values): 0.614 (active)
- normalized growth (locus YLR113W, strain HOG1, hits give low values): 0.714 (active)
- normalized growth (locus YLR133W, strain CKI1, hits give low values): 0.843
- normalized growth (locus YLR403W, strain SFP1, hits give low values): 0.611 (active)
- normalized growth (locus YML070W, strain DAK1, hits give low values): 0.892
- normalized growth (locus YMR001C, strain CDC5, hits give low values): 0.951
- normalized growth (locus YMR205C, strain PFK2 (second series), hits give low values): 0.843
- normalized growth (locus YMR277W, strain FCP1, hits give low values): 0.918
- normalized growth (locus YNL006W, strain LST8, hits give low values): 0.956
- normalized growth (locus YNL020C, strain ARK1, hits give low values): 0.9
- normalized growth (locus YNL161W, strain CBK1, hits give low values): 0.945
- normalized growth (locus YNL183C, strain NPR1, hits give low values): 0.188 (active)
- normalized growth (locus YNL207W, strain RIO2, hits give low values): 0.951
- normalized growth (locus YNL222W, strain SSU72, hits give low values): 0.932
- normalized growth (locus YNL307C, strain MCK1 (second series), hits give low values): 0.95
- normalized growth (locus YOL078W, strain AVO1, hits give low values): 0.954
- normalized growth (locus YOL136C, strain PFK27, hits give low values): 0.914
- normalized growth (locus YOR061W, strain CKA2, hits give low values): 0.844
- normalized growth (locus YOR119C, strain RIO1, hits give low values): 0.519 (active)
- normalized growth (locus YOR231W, strain MKK1, hits give low values): 0.943
- normalized growth (locus YOR329C, strain SCD5, hits give low values): 0.961
- normalized growth (locus YPL031C, strain PHO85, hits give low values): 0.758
- normalized growth (locus YPL153C, strain RAD53, hits give low values): 0.798
- normalized growth (locus YPL204W, strain HRR25, hits give low values): 0.839
- normalized growth (locus YPL209C, strain IPL1, hits give low values): 0.947
- normalized growth (locus YPL256C, strain CLN2, hits give low values): 0.793 (active)
- normalized growth (locus YPR025C, strain CCL1, hits give low values): 0.945
- normalized growth (locus YPR106W, strain ISR1, hits give low values): 0.981
- normalized growth (locus YPR111W, strain DBF20, hits give low values): 0.964
- normalized growth (strain NNK1, hits give low values): 0.949
- normalized growth (strain TSCII, hits give low values): 0.93

Compound: NC(=O)c1ccc(OCC(O)CN2CC=C(c3ccc(F)cc3)CC2)cc1 (centres undefined)
- normalized growth (locus YAL040C, strain CLN3, hits give low values): 1.06
- normalized growth (locus YCL061C, strain MRC1 (second series), hits give low values): 0.982
- normalized growth (locus YDR150W, strain NUM1, hits give low values): 1.01
- normalized growth (locus YDR363W, strain ESC2, hits give low values): 0.964
- normalized growth (locus YER002W, strain NOP16, hits give low values): 1.01
- normalized growth (locus YMR263W, strain SAP30, hits give low values): 0.98
- normalized growth (locus YMR307W, strain GAS1, hits give low values): 0.998
- normalized growth (locus YNL128W, strain TEP1, hits give low values): 1.01
- normalized growth (locus YNL175C, strain NOP13, hits give low values): 1.03
- normalized growth (locus YNL197C, strain WHI3, hits give low values): 1
- normalized growth (locus YNL224C, strain SQS1, hits give low values): 1.01
- normalized growth (locus YNL322C, strain KRE1, hits give low values): 0.962
- normalized growth (locus YOR083W, strain WHI5 (second series), hits give low values): 1
- normalized growth (locus YPL055C, strain LGE1, hits give low values): 0.98
